High-throughput results (PubChem)
ATXN2 expr inh – inhibitors of ATXN2 expression | 360,000 compounds, 0.72% hits | Potency, µM (titrated, usually from 57 µM), for the others: top-dose activity change, negative = inhibition, usual class: inhibitors | HEK-293 ATXN2-luciferase reporter, luminescence, 24 h; also: % is scaled to controls: 0 for no effect and ±100 for the full control effect; nearly all actives have a fitted effect of over 55% in size
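qHTS (up to 57 uM final) was run with 24 h compound exposure of reporter cells at 37 °C. Each well was multiplexed: SteadyGlo luminescence measured ATXN2-luciferase expression after a fluorogenic Gly-Phe-AFC viability readout (25 uM final).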
Gal4-VP16 FLuc – Gal4-VP16 reporter inhibition counter-screen | Drosophila S2 Gal4-VP16 UAS-luciferase, luminescence, 20 h | Potency, µM (doses to about 53.6 µM), without a hit: top-dose activity, negative = inhibition, usual class: inhibitors | 310,000 compounds, 3.5% hits | AID 2546;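 also: Gal4-VP16 expression switched on by copper sulfate through the metallothionein promoter; % is scaled to controls: 0 for no effect and ±100 for the full control effect; nearly all actives have a fitted effect of over 50% in size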
TGFb SMAD3 inh – blocks TGF-b signaling; Potency, µM (highest dose often 46.1 µM), for inactives: at the highest dose activity, negative = inhibition, hits mostly inhibitors; HepG2 CAGA-GFP TGF-b/SMAD3 reporter, GFP fluorescence, 18 h; TGF-beta stimulated, 500 pg/mL final; 410,000 compounds, 1.2% hits; AID 588855; also: % is scaled to controls: 0 for no effect and ±100 for the full control effect; nearly all actives have a fitted effect of over 65% in size
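Smad-responsive CAGA-GFP expression was quantified in HEPG2 cells exposed to compounds and 500 pg/mL final TGF-beta for 18 h at 37 degrees C; unstimulated wells defined full inhibition.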
ATXN viability – cell viability loss in ATXN counter-screen; S2 cells (HEK-293 line with an ATXN2-luciferase reporter) viability, CellTiter-Fluor protease fluorescence, 24 h; Potency, µM (highest dose often 56.7 µM), hits mostly cytotoxic; 400,000 compounds, 0.49% hits; also: nearly all actives have a fitted effect of over 40% in size
HepG2 tox – HepG2 cytotoxicity, counter-screen for TGF-b inhibitors | HepG2 CAGA-GFP viability, ATP luminescence, 18 h | Potency, µM (series often up to 46.1 µM), for the others: top-dose activity change, negative = cytotoxicity, actives largely listed as cytotoxic | 410,000 compounds, 0.76% hits
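CellTiter-Glo luminescence gave cytotoxicity after 18 hours at 37 degrees C. The cells were HepG2 CAGA-GFP in 1% FBS DMEM, stimulated with 500 pg/mL TGF-beta after compound addition. %Activity was normalised to no-cell wells (complete cell-killing) and DMSO (no toxicity), and curves were fitted and classified.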
RORg inh – ROR gamma (mouse) transcription inhibition; 310,000 compounds, 5.4% hits; Drosophila S2 Gal4-RORgamma UAS-luciferase reporter, 20 h; Potency, µM (top dose mostly 53.6 µM), for inactives: at the top dose activity change, negative = inhibition, hits mostly inhibitors; P51450; also: % is scaled to controls: 0 for no effect and ±100 for the full control effect; nearly all actives have a fitted effect of over 60% in size
Target sequence (P51450 whole entry, looked up, the tested form may be a part): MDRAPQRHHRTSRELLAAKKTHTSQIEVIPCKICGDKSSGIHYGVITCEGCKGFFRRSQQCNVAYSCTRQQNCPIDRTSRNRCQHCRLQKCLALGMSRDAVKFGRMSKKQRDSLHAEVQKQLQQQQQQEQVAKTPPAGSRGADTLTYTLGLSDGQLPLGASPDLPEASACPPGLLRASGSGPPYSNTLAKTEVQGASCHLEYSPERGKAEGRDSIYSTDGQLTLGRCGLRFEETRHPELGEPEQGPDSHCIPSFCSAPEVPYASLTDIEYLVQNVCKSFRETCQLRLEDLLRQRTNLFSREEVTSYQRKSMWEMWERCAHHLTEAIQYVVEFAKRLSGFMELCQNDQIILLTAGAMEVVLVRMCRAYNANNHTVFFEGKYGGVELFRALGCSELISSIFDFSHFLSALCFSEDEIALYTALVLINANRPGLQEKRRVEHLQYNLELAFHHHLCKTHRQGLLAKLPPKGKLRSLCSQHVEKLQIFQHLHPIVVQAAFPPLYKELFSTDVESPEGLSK
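Luminescence from a UAS-regulated Photinus luciferase reporter in stably transfected Drosophila Schneider cells is measured; decreased signal marks ROR gamma inhibition. Fusion expression is induced by 700 uM copper sulfate for 20 hr.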
* = called active by the depositor; i = inactive; u = inconclusive; x = not tested or not shown; [ ] = remark or other dose. This is a sample that favours compounds with a hit; in the whole collection about 6.3% have one here. Calls follow the shape of the dose curve; as a rule, active = well fitted curve in the direction sought with a large enough effect; inconclusive = small, poorly fitted or top-dose-only effect, or another doubt; inactive = no such curve, though single readings can be large; an effect the other way counts as inactive or inconclusive. Potency is read from the fitted curve at half-maximal effect.

SMILES | ATXN2 expr inh | Gal4-VP16 FLuc | TGFb SMAD3 inh | ATXN viability | HepG2 tox | RORg inh
CCC[C@@H]1O[C@@H]2C[C@@H]3[C@H]4CCC5=CC(=O)C=C[C@@]5(C)[C@H]4[C@H](O)C[C@@]3(C)[C@@]2(C(=O)CO)O1 | x | -2%[17 µM] | x | x | x | -31%[16.9 µM]
Cc1cc(C)cc(NC(=O)N2CCN(c3cc(-c4noc(C)n4)ccc3C)CC2)c1 | -9% | x | -25% | i | -18% | x
COc1cc(-c2cnc3ccccc3c2)cc2c1OCCN(C(=O)Cn1nccc1C)C2 | x | x | x | i | x | x
CCCn1c(=O)c(C(=O)NCCc2ccc(Cl)cc2)c(O)c2ccccc21 | -34% | u | -9% | i | -11% | 14µM*
Cn1c(=O)c(C(=O)NCCO)c(O)c2ccccc21 | -8% | -9% | -1% | i | -3% | -8%
NC(N)=N/N=C/c1ccc(Cl)c(Cl)c1 | u | -8% | u | i | 13µM* | 2%
CCOc1ccccc1OCC1CNCCO1 (stereo not drawn) | 3% | x | x | i | x | x
C/C1=C\[C@@H](O)C(C(C)C)C(OC(=O)c2ccc(O)cc2)C/C(C)=C/CC1 (stereo partly drawn) | x | u | x | x | x | -17%
O=C(C1CCC(Cn2c(=S)[nH]c3ccccc3c2=O)CC1)N1CCOCC1 (stereo not drawn) | 4% | u | 1% | i | -9% | 11µM*
S=C(NCc1ccc(Cl)cc1)Nc1ccccc1Cl | 4% | u | 1% | i | 7% | 13µM*
COC(=O)NNC(=S)Nc1ccc(Br)cc1 | -35% | -15% | -6% | i | -4% | 14µM*
O=C(N/N=C/c1cc([N+](=O)[O-])ccc1O)c1cccc(NC(=O)c2cccc(Cl)c2)c1 | 0% | u | 19% | i | 2% | 4.5µM*
COc1ccc(-n2c(SCC(=O)Nc3cccc4ccccc34)nc(O)cc2=O)cc1 | 0% | 12% | 12% | i | 10% | 35µM*
O=C(O)c1c(Cl)c(Cl)c(Cl)c(Cl)c1-c1c2cc(I)c(=O)c(I)c-2oc2c(I)c(O)c(I)cc12 | u | u | x | x | x | 14µM*
COc1ccccc1CNS(=O)(=O)c1ccc2[nH]c3c(c2c1)CCCCC3 | 0% | x | 11µM* | u | -57% | x
Cc1ccc(S(=O)(=O)N2CCN(C(=O)c3ccco3)CC2)c(C)c1 | 0% | -8% | -3% | u | 2% | -2%
S=c1[nH]nc(COc2ccc(Cl)cc2)n1Cc1ccco1 | -7% | u | -8% | i | -1% | 3.2µM*
O=C1CCSC2(C(=O)N(Cc3ccc(F)cc3)c3ccccc32)N1c1cccc(F)c1 (stereo not drawn) | x | x | 13µM* | x | -50% | x
Fc1ccc(-c2cc(-c3nnc4n3CCCCC4)c3ccccc3n2)cc1 | -6% | 11µM* | -6% | i | 8% | u
Cn1cccc1/C=N/n1c(-c2ccccc2)n[nH]c1=S | -5% | u | 1% | i | -3% | 14µM*
CCOc1cc(NC(=S)Nc2ccc(Cl)cc2)c(OCC)cc1NC(C)=O | -10% | u | 0% | i | -5% | 11µM*
N#C/C(=C(/O)CN1CCCCC1)c1nc(-c2ccc(Cl)cc2)cs1 | 31% | u | -2% | i | -7% | -3%
Cc1ccc(-c2c(C(=O)Nc3ccccc3F)oc(=O)c3ccccc23)cc1 | 2% | x | -8% | i | -3% | x
COC(=O)C1=C(CN2CCc3ccccc32)NC(=O)NC1c1cc(C)ccc1C (stereo not drawn) | 9% | 2% | 0% | i | -10% | 0%
Cc1ccnc(-n2c(C)cc(/C=N/NC(=O)COc3cccc4cccnc34)c2C)c1 | -15% | -3% | -4% | i | 12% | 23%
SMILES | ATXN2 expr inh | Gal4-VP16 FLuc | TGFb SMAD3 inh | ATXN viability | HepG2 tox | RORg inh
C=C1C(=O)OC2C=C(CO)CCC=C(CO)CC(OC(=O)C(C)C)C12 (stereo not drawn) | u | x | 16µM* | u | -88% | x
COc1cc2c(Oc3ccc4[nH]c(C)cc4c3F)ncnc2cc1OCCCN1CCCC1 | 34µM* | x | x | x | x | x
CC(C)NC(=O)Nc1cccc2c1O[C@H](CN(C)C(=O)Nc1ccc(C(F)(F)F)cc1)[C@@H](C)CN([C@H](C)CO)C2=O | 2% | x | -4% | i | -15% | x
Cc1oc(-c2cccc(Cl)c2)nc1CS(=O)(=O)CC(=O)NC(C)CCc1ccccc1 (stereo not drawn) | u | x | 10µM* | u | -34% | x
CCCCN1C(=O)Cc2c1nc(N)c1c(N)nc(N(CCC)CCC)c(C#N)c21 | -8% | 22µM* | -21% | i | -32% | u
O=[N+]([O-])c1cc(S(=O)(=O)Oc2ccccc2)ccc1Cl | 11% | x | u | i | 8.9µM* | x
CC1=NN(c2nc(-c3ccc(C)cc3)cs2)C(=O)C1N=Nc1cccc(C)c1 (stereo not drawn) | 12% | u | 0% | u | 3% | 7.1µM*
Cc1csc(C(C)N(C)C(=O)c2cc(NC(=O)C3CCC3)c3c(c2)nc(-c2ccncc2)n3C)n1 (stereo not drawn) | x | x | x | i | x | x
Cc1cc(C(=O)NC(=S)Nc2cccc(NC(=O)C(C)C)c2)ccc1[N+](=O)[O-] | 16% | u | 0% | i | 1% | 10µM*
Nc1c(C(=O)NCc2ccccc2)c2nc3ccccc3nc2n1CCCN1CCOCC1 | x | -24% | u | x | 18µM* | -28%
COc1ccc(/C=N/Nc2ncnc3scc(-c4ccccc4)c23)cc1OC | -1% | 0.89µM* | -22% | i | -23% | 3.5µM*
CCNC(=S)/N=C(/Nc1ccccc1)Nc1nc(C)cc(C)n1 | -15% | 3.2µM* | -29% | i | -43% | 0.79µM*
Cc1cc(OC(F)F)ccc1NC(=S)NCCc1ccccc1 | 5% | 10µM* | -3% | i | -1% | 7.9µM*
COc1ccc([C@H]2CC(=O)C=C(c3ccc(SC)cc3)C2)cc1OC | 4% | x | u | i | 2% | x
Cn1cccc1Cc1nnc(SCC(=O)Nc2nccs2)n1C | 9% | -2% | 6% | i | 7% | -14%
Cc1ccc(-c2nn3c(C)nnc3s2)cc1NC(=O)c1ccc(-c2cccc(Cl)c2)o1 | u | 4% | u | u | -60% | 5%
COC(=O)C1C(O)CC[C@H]2CN3CCc4c([nH]c5ccccc45)C3C[C@H]12 (stereo partly drawn) | x | -7% | x | x | x | -6%
O=C1/C(=C/c2cccnc2)CCC/C1=C\c1cccnc1 | 18µM* | 2.5µM* | 4µM* | 11µM* | -99% | 1.3µM*
CCCn1c(C)nc2c(NCCCCN3CCCC3)nc(C)nc21 | x | 7% | x | x | x | -10%
COc1ccc(C(=O)Nc2nnc(-c3ccccc3)o2)cc1OC | -23% | 1µM* | -20% | u | -23% | 0.56µM*
O=C(Cc1ccccc1)NCc1n[nH]c(=S)n1-c1ccccc1 | 14% | 14% | 6% | i | -12% | -33%
Nc1nonc1-n1nnc(C(=O)N/N=C/c2ccccc2)c1CSc1ccccc1 | -15% | -2% | 16% | u | 0% | -45%
